Test results from PubChem BioAssay.
Values without a mark were called inactive. The rule behind the calls is not given here.

These molecules were tested on Botulinum neurotoxin type F light chain protease (Clostridium botulinum) (assay: Clostridium botulinum type F light chain protease inhibitors, microsphere substrate cleavage, validation (AID 588459)). Settings: multiplex microsphere protease substrate cleavage assay, flow cytometry; at 10 µM; active compounds read high.

Row | SMILES | inhibition [%]
1 | NC(N)=N/N=C/c1cccc(Cl)c1Cl | 0.9
2 | O=C(NCCc1c[nH]c2ccccc12)OCCSS(=O)(=O)O | -4.5
3 | COc1ccc2cc[nH]c2c1 | -1.5
4 | c1ccc(Cn2ncc3c(Nc4ccccc4)ncnc32)cc1 | 1.6
5 | O=C(OCCNC(=O)c1ccc2ccccc2n1)c1ccc(F)cc1 | 1.8
6 | NC(N)=NC(N)=Nc1ccc2ccccc2c1 | 3.6
7 | CN1C(=O)NC(c2ccc(O)cc2)C2=C1CN(c1cccc3ccccc13)C2=O (centres undefined) | 3.2
8 | CC(=O)c1ccc(CCCCCCCCCC(=O)O)s1 | 1.9
9 | COc1cccc(N2CC34C=CC(O3)C(C(=O)O)C4C2=O)c1 (centres undefined) | 3.9
10 | Cc1cc(O)c2/c(=N\N)c(-c3csc(C)n3)coc2c1 | -0.4
11 | CC[N+]1(C)CC2CCC(C)(C1)C2(C)C (centres undefined) | 1.1
12 | C#CCN(C)CCCOc1ccc(Cl)cc1Cl | 1.1
13 | CNc1nc(N(C)C)nc(N(C)C)n1 | 1.3
14 | CC[n+]1c(C)sc2cc(C)ccc21 | 3.6
15 | Oc1ccc(Cl)cc1Cc1cc(Cl)ccc1O | 10
16 | CC(C)CCC1(CCNC(C)c2cccs2)CCOC(C)(C)C1 (centres undefined) | -3.5
17 | COc1ccc(OC)c(C(=O)c2coc3ccc(O)cc23)c1 | -0.5
18 | CC(C)C[C@H](NC(=O)NC(C)C)C(=O)O | 1.1
19 | CC(C)CC(NC(=O)c1cccc(Cl)c1)C(=O)O (centres undefined) | -4.2
